This passage reports outcome and AC50 results from PubChem BioAssay (EPA / NIEHS).

Molecules are shown by their SMILES. The source made the active and inactive calls. The calls were made as follows: active = hit-call score of the fitted dose curve at least 0.9, where 1 is the maximum; inactive = score below 0.9.

Read-out in assay [1]: Transforming growth factor beta 1 (TGFb1), TGFB1 (gene 7040)
As to the kind of experiment: BSK_KF3CT_TGFb1: BioMAP Diversity Plus: KF3CT Assay for Transforming growth factor beta 1 (TGFb1) Biomarker Activity (AID 2283072). Conditions: primary human keratinocytes with fibroblasts; actives raise or lower the signal. Summed up:
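ELISA quantifies TGF-b1 at 24 h post-dose in a primary human skin co-culture of keratinocytes and fibroblasts, with gain or loss judged against DMSO. Parallel SRB total-protein staining flags overt cytotoxicity.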

Read-out in assay [2]: C-C motif chemokine 2 (Homo sapiens) (UniProt P13500)
Description: BSK_KF3CT_MCP1: BioMAP Diversity Plus: KF3CT Assay for Monocyte Chemoattractant Protein 1 (MCP1/CCL2) Biomarker Activity (AID 2283073). Conditions: primary human keratinocytes with fibroblasts; actives raise or lower the signal. The essentials: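 Human keratinocyte–foreskin fibroblast co-culture; MCP-1 measured by ELISA 24 h after dosing. Bidirectional fit vs DMSO; cytotoxicity tracked by SRB total protein in parallel cultures.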

Read-out in assay [3]: Matrix Metallopeptidase 9 (MMP9), MMP9 (gene 4318)
Description: BSK_KF3CT_MMP9: BioMAP Diversity Plus: KF3CT Assay for Matrix Metallopeptidase 9 (MMP9) Biomarker Activity (AID 2283074).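 As to AC50: MMP9 protein level quantified by ELISA in the co-culture.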 Conditions: primary human keratinocytes with fibroblasts; actives raise or lower the signal. The essentials: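 ELISA read-out of MMP-9 at 24 h post-dosing in a co-culture of human skin keratinocytes and foreskin fibroblasts. Gain or loss of signal was fitted in both directions against DMSO.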

Read-out in assay [4]: urokinase plasminogen activator (uPA), PLAU (gene 5328)
Description: BSK_KF3CT_uPA: BioMAP Diversity Plus: KF3CT Assay for urokinase plasminogen activator (uPA) Biomarker Activity (AID 2283075). Conditions: primary human keratinocytes with fibroblasts; actives raise or lower the signal. The essentials:
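Skin co-culture (keratinocytes + foreskin fibroblasts), human primary; 24 h post-dose; uPA by ELISA; gain/loss fit vs DMSO baseline.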

Read-out in another assay: CD40, CD40 (gene 958)
As to the kind of experiment: BSK_LPS_CD40: BioMAP Diversity Plus: LPS Assay for CD40 Biomarker Activity (AID 2283076). Conditions: primary human HUVEC with PBMC; actives raise or lower the signal. Summed up:
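HUVEC plus PBMC co-culture stimulated with LPS; CD40 quantified by ELISA 24 h after compound dosing. Fitting was bidirectional relative to DMSO. SRB staining of parallel cultures flagged overt cytotoxicity.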

Read-out in assay [5]: E-selectin (Homo sapiens) (UniProt P16581)
Description: BSK_LPS_Eselectin: BioMAP Diversity Plus: LPS Assay for Eselectin Biomarker Activity (AID 2283077). Conditions: primary human HUVEC with PBMC; actives raise or lower the signal. Summed up:
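Human umbilical vein endothelial cells co-cultured with PBMC under LPS stimulation; cell-surface E-selectin measured by ELISA 24 h after dosing. Change in either direction versus DMSO, with SRB total-protein staining in parallel cultures for cytotoxicity.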

Read-out in assay [6]: Interleukin-8 (IL8), CXCL8 (gene 3576)
As to the kind of experiment: BSK_LPS_IL8: BioMAP Diversity Plus: LPS Assay for Interleukin-8 (IL8) Biomarker Activity (AID 2283078). Conditions: primary human HUVEC with PBMC; actives raise or lower the signal. Summed up:
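Human umbilical vein endothelial cells co-cultured with PBMC, LPS-stimulated, exposed to compound for 24 h. IL-8 quantified by ELISA; fitted in both directions against DMSO, with SRB total-protein staining of parallel cultures for cytotoxicity.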

Assay [7] is described as follows: BSK_LPS_SRB: Viability Assessment in the BioMAP Diversity Plus: LPS Assay (AID 2283079).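 Also: total protein by sulforhodamine B absorbance as a cytotoxicity measure; measured one day after compound addition.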 Conditions: primary human HUVEC with PBMC. The essentials:
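Co-culture of human umbilical vein endothelial cells and PBMC, read 24 h after dosing. Total protein by 0.1% SRB staining after 10% TCA fixation, absorbance at 560 nm; bidirectional fit against DMSO.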

Read-out in assay [8]: Interleukin-1 alpha (IL1a), IL1A (gene 3552)
Description: BSK_LPS_IL1a: BioMAP Diversity Plus: LPS Assay for Interleukin-1 alpha (IL1a) Biomarker Activity (AID 2283080). Conditions: primary human HUVEC with PBMC; actives raise or lower the signal. Summed up: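 Human umbilical vein endothelial cells co-cultured with PBMC and stimulated with LPS; IL-1a measured by ELISA 24 h after dosing. Bidirectional fitting against DMSO; cytotoxicity checked by SRB staining in parallel cultures.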

Read-out in assay [9]: Monocyte Chemoattractant Protein-1 (MCP1), CCL2 (gene 6347)
Description: BSK_LPS_MCP1: BioMAP Diversity Plus: LPS Assay for Monocyte Chemoattractant Protein-1 (MCP1) Biomarker Activity (AID 2283081). Conditions: primary human HUVEC with PBMC; actives raise or lower the signal. The essentials:
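Human umbilical vein endothelial cells co-cultured with PBMC, LPS-stimulated; secreted MCP-1 measured by ELISA 24 h after compound addition. Bidirectional curve fitting against DMSO baseline; SRB total-protein staining in parallel cultures for cytotoxicity.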

Chain of E-selectin (Homo sapiens) (P16581 whole entry, looked up): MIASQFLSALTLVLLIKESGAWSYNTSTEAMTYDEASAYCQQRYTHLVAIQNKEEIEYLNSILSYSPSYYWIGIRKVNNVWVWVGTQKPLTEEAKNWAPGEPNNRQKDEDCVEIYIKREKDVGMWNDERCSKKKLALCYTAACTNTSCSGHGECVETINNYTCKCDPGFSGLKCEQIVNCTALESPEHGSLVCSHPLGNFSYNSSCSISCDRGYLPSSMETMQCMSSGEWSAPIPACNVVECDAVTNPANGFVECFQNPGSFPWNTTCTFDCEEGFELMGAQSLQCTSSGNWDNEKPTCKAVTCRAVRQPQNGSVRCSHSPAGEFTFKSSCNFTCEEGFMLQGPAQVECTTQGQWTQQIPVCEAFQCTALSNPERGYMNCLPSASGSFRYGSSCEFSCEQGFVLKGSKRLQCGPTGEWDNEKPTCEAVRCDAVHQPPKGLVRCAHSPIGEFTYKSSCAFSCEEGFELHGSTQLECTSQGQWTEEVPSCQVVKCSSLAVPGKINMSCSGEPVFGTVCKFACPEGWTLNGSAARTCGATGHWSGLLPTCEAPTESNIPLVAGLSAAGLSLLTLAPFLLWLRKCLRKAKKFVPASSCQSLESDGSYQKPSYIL

For `CC(C)CC(C)O` (stereo not given), the outcome was “inactive” in [1]; “inactive” in [2]; “inactive” in [3]; “inactive” in [4]; “inactive” with CD40, CD40 (gene 958); “inactive” in [5]. The outcome in assay [6], in assay [7] and in [8] was inactive.
Turning to `c1ccc2c(c1)-c1cccc3c1c-2cc1ccccc13`, the outcome in [1] is “inactive”; in [2], “inactive”; in [3] it was “inactive”; in assay [4], “inactive”; with CD40, CD40 (gene 958) it was “inactive”; in assay [5] it was “inactive”. Further, the outcome in assay [6], in [7] and in assay [8] was inactive.
For `CCCCCOC(C)=O`, the result in assay [1], in assay [2], in [3], in assay [4], in [5] and in assay [6] was inactive. Besides, the outcome in assay [7] and in [8] was inactive.
For the compound `CC(C)C(=O)Nc1ccc([N+](=O)[O-])c(C(F)(F)F)c1`, the outcome in [1] was “inactive”; in assay [2] it was “inactive”; in [3] it was “inactive”; in [4] it was “inactive”; with CD40, CD40 (gene 958), “inactive”; in assay [5] it was “inactive”. Further, the result in assay [6], in assay [7], in assay [8] and in assay [9] was inactive.
With `C[C@@H](Oc1ccc(CNC(=O)c2cccnc2Oc2ccc3c(c2)OCO3)c(F)c1)C(=O)O`, the outcome in [1] is “inactive”; in assay [2], “inactive”; in assay [3], “inactive”; with CD40, CD40 (gene 958), “inactive”; in assay [5] it was “inactive”; in [7], “inactive”. In addition, the outcome in [8] was inactive.
Take `O=c1[nH]cnc2c1ncn2[C@H]1CC[C@@H](CO)O1`: the outcome was “inactive” in assay [1]; “inactive” in assay [2]; “inactive” in assay [3]; “inactive” in assay [4]; “inactive” in the assay with CD40, CD40 (gene 958); “inactive” in [5]. Besides, the outcome in assay [6], in [7], in assay [8] and in assay [9] was inactive.
Consider `O=S1(=O)CCCO1`, for which the outcome was “inactive” in [1]; “inactive” in assay [2]; “inactive” in assay [3]; “inactive” in assay [4]; “inactive” in the assay with CD40, CD40 (gene 958); “inactive” in assay [5]. Moreover, the result in assay [7], in assay [8] and in assay [9] was inactive.
Regarding `C=CN1CCCC1=O`, the outcome in [1] is “inactive”; in [2], “inactive”; in [3], “inactive”; in the assay with CD40, CD40 (gene 958), “inactive”; in [5], “inactive”; in assay [7], “inactive”. Further, the outcome in assay [8] was inactive.
Consider `CCCCCCCCCC`, for which the outcome in assay [1] was “inactive”; in assay [2], “inactive”; in [3] it was “inactive”; with CD40, CD40 (gene 958) it was “inactive”; in [5] it was “inactive”; in [7], “inactive”. In addition, the result in [8] and in assay [9] was inactive.
As to `OC[C@H]1O[C@@](CO)(O[C@H]2O[C@H](CO)[C@@H](O)[C@H](O)[C@H]2O)[C@@H](O)[C@@H]1O`, the outcome in assay [1], in assay [2], in [3], in assay [5], in assay [6] and in assay [7] was inactive. Further, the outcome in [8] and in [9] was inactive.
Take `OCc1c[nH]c2ccccc12`: the result in assay [1], in [2], in [5], in assay [7] and in [8] was inactive. In addition, the half-maximal activity concentration (AC50) in assay [3] is 20 µM (active).
Regarding `NC(=O)NN=Cc1ccc([N+](=O)[O-])o1`, the outcome in assay [1], in assay [2], in assay [3], in [5], in [7] and in assay [8] was inactive. Also, the outcome in [9] was inactive.
On to `CCCCCCOC(=O)CC(CC(=O)OCCCCCC)(OC(=O)CCC)C(=O)OCCCCCC`, for which the outcome is “inactive” in assay [1]; “inactive” in assay [3]; “inactive” in assay [4]; “inactive” in the assay with CD40, CD40 (gene 958); “inactive” in assay [5]; “inactive” in assay [7]. Further, in [8], the result was inactive.
Consider `CC(C)c1nnc2ccc(-c3ocnc3-c3cc(F)ccc3F)cn12`, for which the outcome in assay [1], in assay [3], in [4] and in assay [7] was inactive. Moreover, the AC50 in [5] is 0.248 µM (active); in assay [6], 0.148 µM (active); in [8] it was 0.148 µM (active).
`CNC(C)=O`: the result in [1], in assay [3], in [4], in assay [5], in assay [7] and in assay [8] was inactive. In addition, in assay [9], the outcome was inactive.
With `C=CCc1cc(S(=O)(=O)c2ccc(O)c(CC=C)c2)ccc1O`, in assay [1], the result was inactive. Besides, the AC50 in assay [3] is 10.3 µM (active); in assay [4], 30.4 µM (active); with CD40, CD40 (gene 958) it was 11.7 µM (active); in [5] it was 29.2 µM (active); in assay [7] it was 14.7 µM (active); in [8] it was 30.6 µM (active).
In the case of `OCc1ccccc1`, the outcome was “inactive” in [1]; “inactive” in assay [3]; “inactive” in assay [4]; “inactive” in the assay with CD40, CD40 (gene 958); “inactive” in assay [5]; “inactive” in assay [6]. Also, the result in [7] and in assay [8] was inactive.
Regarding `Cc1ncc([C@@H](CCCCCCc2ccc3c(n2)NCCC3)CC(=O)O)cn1`, the outcome in assay [1] is “inactive”; in assay [3], “inactive”; in assay [4], “inactive”; with CD40, CD40 (gene 958), “inactive”; in assay [5] it was “inactive”; in assay [7], “inactive”. Besides, the result in assay [8] and in assay [9] was inactive.
With `S=P(N1CC1)(N1CC1)N1CC1`, the outcome in [1] was “inactive”; in [3], “inactive”; in assay [4], “inactive”; with CD40, CD40 (gene 958), “inactive”; in assay [5] it was “inactive”; in assay [7] it was “inactive”. Also, the result in assay [8] and in assay [9] was inactive.
